Compounds without any hit were thinned out: in the full panel of roughly 83,000, 20% have a hit.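 For each line, cells grew in 96-well plates with the test compound present at a single concentration for 48 hours.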 Values without a mark were called inactive. Activity calls are given as the source filed them. How the source made its calls: active means growth percent below 10; inactive means the rest.
Key:
Test in all cases: NCI-60 one-dose screen, 48 h (100 = growth as untreated, 0 = no growth, -100 = all killed)
Conditions in all cases: 10 µM unless noted
[1] = system: T-47D breast
[2] = system: BT-549 breast
[3] = system: MDA-MB-435 melanoma
[4] = system: SW-620 colon
[5] = system: MCF7 breast
[6] = system: HCT-116 colon
[7] = system: HCC-2998 colon
[8] = system: KM12 colon

| Compound | growth [1] | growth [2] | growth [3] | growth [4] | growth [5] | growth [6] | growth [7] | growth [8] |
| --- | --- | --- | --- | --- | --- | --- | --- | --- |
| CN(CSc1ccc(Cl)cc1)c1ccc(CSc2ccc(Cl)cc2)cc1 | 48.6% | 51.4% | 45.8% | 67.5% | 51.8% | 58.1% | 85.3% | 46.1% |
| OCCNc1nc(Nc2ccc(Cl)c(Cl)c2)nc2ccccc12 | 67.9% | 77.8% | 50% | 28.6% | 30.3% | 29.7% | -37.9% (active) | 35.5% |
| CC/C=C\C[C@H]1CC=C2C(=O)C=C[C@@H]2CC=CCCCC(=O)O[C@@H](CCCCC)CC=C2C(=O)C=C[C@@H]2CC=CCCCC(=O)O[C@@H](CCCCC)CC=C2C(=O)C=C[C@@H]2CC=CCCCC(=O)O[C@@H](CCCCC)CC=C2C(=O)C=C[C@@H]2CC=CCCCC(=O)O1 | 29.5% [7.9 µM] | -17.3% [7.9 µM] (active) | -23.1% [7.9 µM] (active) | 9.77% [7.9 µM] (active) | 20.4% [7.9 µM] | -53.6% [7.9 µM] (active) | 88.6% [7.9 µM] | 21.1% [7.9 µM] |
| O=C1c2ccccc2NC(c2cn(-c3ccccc3)nc2-c2cccnc2)N1Cc1ccccc1 (centres undefined) | 75% | 105% | 108% | 105% | 89.3% | 95.5% | 97.2% | 91.5% |
| Cc1ccc(-c2nc3ccc(Cl)cc3c(=O)n2N2C(=O)CSC2c2ccccc2Cl)cc1 (centres undefined) | 75.8% | 100% | 66.9% | 77.8% | 94.1% | 53.1% | 93.4% | 82.3% |
| Nc1ccccc1NC(=O)c1ccc(CN2CCC/C(=C\c3ccccn3)C2=O)cc1 | 8.73% (active) | 52.9% | -42.7% (active) | 12.3% | 6.01% (active) | 5.7% (active) | 31.5% | 25.2% |
| Oc1cccc2ccc(N/N=C/c3cc(CN4CCCCC4)c(O)c4ncccc34)nc12 | 25.3% | 11.1% | 20.2% | 16% | 10.3% | 1.57% (active) | 5.61% (active) | 9.18% (active) |
| Cn1cc(-c2csc(-c3cn(CCNC(=O)OC(C)(C)C)c4ccccc34)n2)c2cccnc21 | -1.03% (active) | 67.2% | 74.5% | 92.4% | 39.4% | 81.1% | 95.8% | 59.2% |
| CCCCC[C@H]1CC=C2C(=O)C=C[C@@H]2CC=CCCCC(=O)O[C@@H](CCCCC)CC=C2C(=O)C=C[C@@H]2CC=CCCCC(=O)O[C@@H](CCCCC)CC=C2C(=O)C=C[C@@H]2CC=CCCCC(=O)O1 | -10.2% [8.75 µM] (active) | -37.7% [8.75 µM] (active) | -31.8% [8.75 µM] (active) | 2.25% [8.75 µM] (active) | 5.55% [8.75 µM] (active) | -89.8% [8.75 µM] (active) | -38.7% [8.75 µM] (active) | -41% [8.75 µM] (active) |
| COc1ccc2nc(-c3c(-c4ccccc4)nc4ncccn34)[nH]c2c1 | 82.1% | 110% | 104% | 108% | 96.6% | 97.1% | 101% | 111% |
| COc1ccc(/C=C/C(=O)NCCO)cc1 | 89.8% | 102% | 104% | 99.3% | 94.8% | 101% | 103% | 103% |
| COC(=O)[C@]12CC[C@@H](C)[C@H](C)[C@@H]1C1=CC[C@@H]3[C@@]4(C)C(c5ncon5)=C[C@@](C)(CO)C4=CC[C@@]3(C)[C@]1(C)CC2 | -0.698% (active) | 8.08% (active) | -24% (active) | -34.7% (active) | -63% (active) | -83.1% (active) | -83.3% (active) | -47.6% (active) |
| O=C1c2cccc3cccc(c23)C(=O)N1CC#Cc1ccc2c3c(cccc13)C(=O)N(CCN1CCNCC1)C2=O | 38.3% | 101% | 105% | 28.3% | -43.9% (active) | -64.1% (active) | 104% | 98.9% |

— PubChem BioAssay (NCI)
